Sa RN4220 lethal: kills Staphylococcus aureus RN4220; S. aureus RN4220 growth, OD600, 16 h; inhibition, % (no concentration beside the values); 330,000 tested, 0.33% active; in the data active means inhibition above about 85%;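 further: plate controls were untreated cells for no effect and reference antibiotic for full effect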
PriA SSB inh: inhibitors of Klebsiella pneumoniae PriA binding to SSB C-terminal tail; AlphaScreen SSBct-PriA binding, biotinylated peptide; inhibition, % at 33 µM; 430,000 tested, 0.6% active; AID 1272365; in the data active means inhibition mostly above about 37%, no sharp cut-off; inactive means mostly below about 20%;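 further: plate controls were negative control peptide for no effect and reference peptide for full effect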
BJeLR viability: BJeLR cell viability loss | BJeLR (HRASV12) viability, CellTiter-Glo ATP luminescence, 48 h | 300,000 tested, 0.17% active | inhibition, % (concentration not given with the values); in the data active means inhibition above about 50%
MazEF act: increases E. coli MazEF RNase cleavage of RNA; P0AE70; FAM/BHQ RNA-DNA oligo cleavage fluorescence, 5 h; activation, % at 20 µM; 350,000 tested, 0.32% active; in the data active means activation above about 50%
Target sequence (P0AE70 whole entry, looked up): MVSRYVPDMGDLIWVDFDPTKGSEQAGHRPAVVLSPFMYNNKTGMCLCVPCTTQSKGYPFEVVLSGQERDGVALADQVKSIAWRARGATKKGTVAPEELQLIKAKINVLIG
ugtP null kill: compounds lethal to S. aureus RN4220 ugtP deletion mutant; 330,000 tested, 0.54% active; OD600 growth, 16 h; growth inhibition, % (no concentration beside the values); in the data active means growth inhibition above about 68%;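 further: plate controls were untreated wells for no effect and antibiotic for full effect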
Active calls of the source: *; i = inactive; . = no result shown; + = active, no number. A selection: hits, their analogues and other compounds. The true share with any hit is near 1.2%.

SMILES | Sa RN4220 lethal | PriA SSB inh | BJeLR viability | MazEF act | ugtP null kill
CC(=NNC(=S)N1CC2CCC(CC2)C1)c1nccs1 | . | 57* | . | 4 | .
O=C1N=c2ccccc2=C1c1c(O)[nH]c2c(C(F)(F)F)cccc12 | 96* | -3 | 7 | 3 | 98*
Cc1ccc(NC(=O)NCCn2ccnc2-c2ncccn2)cc1C | . | 97* | . | . | .
CC(=O)OCC1=C(C(=O)O)N2C(=O)C(NC(=O)c3ccc(F)cc3)C2SC1 (stereo unspecified) | 100* | 2 | -4 | 4 | 100*
Cc1ccc(NC(=O)C(NC2CCCc3ccccc32)c2ccccc2)cc1Cl (stereo unspecified) | -11 | -43 | 4 | -7 | 18
Cc1cc(C(=O)Nc2nc(-c3ccccn3)cs2)no1 | . | 75* | . | . | .
CSc1cccc2sc(NC(=O)c3cc([N+](=O)[O-])ccc3Cl)nc12 | . | 5 | . | . | .
CCOc1ccccc1NC(=O)c1cccc(NC(=O)CC(c2ccccc2)c2ccccc2)c1 | -6 | 1 | 1 | -2 | 31
CSc1ccc(NC(=O)Nc2ccccc2C(N)=O)cc1 | 1 | -6 | -5 | -3 | 0
CCn1nc(/C=C/c2ccccc2)nc2c(=O)n(C)c(=O)nc1-2 | 98* | 3 | -4 | 10 | 99*
O=C(Nc1ccc2oc(-c3ccncc3)nc2c1)c1ccccc1 | 2 | -7 | -5 | 0 | 11
CN1CCCc2cc(CCNS(=O)(=O)c3cccs3)ccc21 | . | 71* | . | . | .
Cc1ccc2c(COC(=O)c3ccccc3Br)cc(=O)oc2c1 | 4 | -8 | -5 | 31 | -2
C(=NNc1nc2ccccc2[nH]1)c1ccc2ncccc2c1 | -2 | . | . | . | -13
Cc1cc(C)nc(NS(=O)(=O)c2ccc(NC(=S)NC(=O)CC(C)C)cc2)n1 | 4 | -5 | -4 | 1 | 84*
COc1cc(C=NNC(=O)c2csc3c2CCCC3)cc(OC)c1O | 3 | -9 | . | . | 2
COc1ccc(C(=O)/C=C2/Sc3cc4c(cc3N2C)OCO4)cc1 | 0 | -12 | -11 | -11 | 0
Cc1ccc(NC(=S)NC(=O)C2CCCCC2)c(Br)c1 | -1 | 4 | . | -1 | 87*
CCCc1cc2c(=O)c(-c3nc4ccccc4s3)c(COCC(=O)O)oc2cc1O | 7 | 9 | . | 60* | 2
Cn1cnc2nc[nH]c2c1=S | 5 | 2 | . | 8 | 7
Cn1cccc1-c1cc(C(=O)NN=Cc2cc(Br)ccc2O)[nH]n1 | . | 1 | . | . | .
CC(C(=O)N1CCc2ccccc21)N1CCN(c2cccc(C(F)(F)F)c2)CC1 (stereo unspecified) | -4 | -1 | -8 | 9 | 90*
O=[N+]([O-])c1cnc(Nc2ccc(S(=O)(=O)Nc3nccs3)cc2)c([N+](=O)[O-])c1 | . | 38* | . | . | .
Cc1cc(NC(=O)CSc2nc3ccccc3cc2C#N)no1 | 2 | -12 | -11 | 55* | 4
O=C(CC(=O)c1ccccc1O)c1cccc(F)c1 | 79 | 7 | -2 | 1 | 96*
SMILES | Sa RN4220 lethal | PriA SSB inh | BJeLR viability | MazEF act | ugtP null kill
CCCCCC(NC(=O)C1CCN(C(=O)[C@@H](NS(=O)(=O)c2ccc(C)cc2)C(C)C)CC1)C(=O)O (stereo partly specified) | -1 | -16 | -2 | -3 | -7
c1coc(CNc2nc3nonc3nc2NCc2ccco2)c1 | -7 | -14 | . | 7 | -8
c1ccc(-c2ccc(SCc3cccnc3)nn2)nc1 | 1 | 76* | 5 | -1 | 3
O=C1Nc2ccc(Br)cc2C12NNc1ccccc1O2 (stereo unspecified) | 85 | 9 | -17 | 84* | 97*
CC1CCc2c(sc(NC(=O)C(C)C)c2-c2nc3ccccc3s2)C1 (stereo unspecified) | . | -4 | . | . | .
N#C/C(=C\C1=C(N2CCOCC2)C(=C/c2cccc([N+](=O)[O-])c2)/CC1)C(=O)Nc1ccccc1F | -3 | 25 | . | + | -21
Cc1ccc(C(C)C)c(OCc2ccc(C(=O)NN=Cc3ccc(C(=O)O)cc3)cc2)c1 | 8 | . | . | . | 26
COc1ccc(S(=O)(=O)Nc2cccc(C(=O)Nc3sc(C)c(C)c3C(N)=O)c2)cc1 | . | -12 | . | . | .
CCCc1cc(NCc2ccccn2)n2c(nc3ccccc32)c1C#N | 1 | 3 | 5 | 29 | 3
O=C(Nc1cc(C(F)(F)F)ccc1Cl)c1cccnc1 | . | 2 | -5 | -5 | .
C=CCN=c1scc(-c2ccc(Br)s2)n1/N=C/c1ccccn1 | . | i | . | . | .
N#CC(C#N)=NNc1cccc(Br)c1 | . | 68 | . | . | .
CC(=O)OCC1=C(C(=O)O)N2C(=O)[C@@H](NC(=O)CSc3ccncc3)[C@H]2SC1 | 100* | 4 | . | -2 | 99*
O=C(CCCC(=O)Nc1cccc(Br)c1)NN=Cc1cc([N+](=O)[O-])ccc1O | 88* | -9 | . | . | 79

Screens deposited in PubChem by several laboratories.
